Results filed as inconclusive are left out. Where a call stands in place of a potency, no number is given. Activity calls are given as the source filed them. Calls come from the whole dose curve; as a rule, active = well fitted inhibition curve with a large enough effect; inconclusive = small, poorly fitted or top-dose-only effect; inactive = flat fitted curve, though single readings scatter.
These molecules were tested against Calcium and integrin-binding protein 1 (Homo sapiens) (UniProt Q99828) (assay: Primary qHTS for Identification of Calcium Integrin Binding Protein 1 (CIB1) Competitor (AID 1508620;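 note: GST tagged CIB1 binding a fluorescein labelled alphaIIb integrin peptide tracer; top concentration of the series differs between compounds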)). Details: CIB1-GST / FITC-alphaIIb peptide fluorescence polarization; series mostly up to 57.7 µM.
Calcium and integrin-binding protein 1 (Homo sapiens), sequence (Q99828 whole entry, looked up): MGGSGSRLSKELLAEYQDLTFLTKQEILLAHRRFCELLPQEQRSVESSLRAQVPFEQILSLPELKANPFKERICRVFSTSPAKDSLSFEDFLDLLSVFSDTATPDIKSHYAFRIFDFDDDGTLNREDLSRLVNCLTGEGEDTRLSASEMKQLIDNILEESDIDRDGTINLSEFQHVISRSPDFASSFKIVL
In short: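 CIB1-GST (1 uM final) and compound incubated 15 min at room temperature before adding FITC-alphaIIb peptide tracer (100 nM final). Competition for binding read by fluorescence polarization (ex 480, em 540) after another 15 min at room temperature.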
With `C=CCc1ccc(O[C@@H]2O[C@H](CO)[C@@H](O)[C@H](O)[C@H]2O)c(OC)c1` the Potency was “inactive”.
With `C[C@@H](OC(=O)/C=C/c1ccc(O)cc1)C1=C[C@]2(C=C[C@@H]3C(C(=O)O)=CO[C@@H](O[C@@H]4O[C@H](CO[C@@H]5O[C@H](CO)[C@@H](O)[C@H](O)[C@H]5O)[C@@H](O)[C@H](O)[C@H]4O)[C@@H]32)OC1=O` the Potency was “inactive”.
With `COC(=O)C1=CO[C@@H](O[C@@H]2O[C@H](CO)[C@@H](O)[C@H](O)[C@H]2O)[C@@H]2[C@@H](C)[C@@H](O)C[C@H]12` the Potency was “inactive”.
`C=C[C@H]1[C@H](O[C@@H]2O[C@H](CO)[C@@H](O)[C@H](O)[C@H]2O)OC=C2C(=O)OCC[C@]21O` was tested, and the Potency was “inactive”.
With `Oc1ccc([C@H]2COc3cc(O)ccc3C2)cc1` the Potency was “inactive”.
For `O=C(O)[C@H]1CCCC[C@H]1C(=O)N1CCc2ccccc2[C@H]1CN1C(=O)c2ccccc2C1=O`, the Potency was “inactive”.
`CC(C)c1cc2c(c(O)c1O[C@@H]1O[C@H](CO)[C@@H](O)[C@H](O)[C@H]1O)CC1(O)CCC(O)C(C)(C)C1CC2` (stereo not given in full) was tested, and the Potency was “inactive”.
In the case of `CC1(C)CC[C@]2(C(=O)O[C@@H]3O[C@H](CO)[C@@H](O)[C@H](O)[C@H]3O)CC[C@]3(C)C(=CCC4[C@@]5(C)C[C@@H](O)[C@H](O)[C@@](C)(CO)C5CC[C@]43C)C2C1` (stereo not given in full), the Potency is reported as “inactive”.
With `CC1=CC(=O)C2C(C)(C)CCCC2(C)C12CCC1(COC(=O)C1)O2` (stereo not given) the Potency was “inactive”.
For `COc1ccc(C(=O)O[C@H]2CC(C)=CC[C@@]3(C)[C@@H](OC(C)=O)C[C@@](O)(C(C)C)[C@H]23)cc1`, the Potency was “inactive”.

— PubChem BioAssay (NCATS)
